Screening data as filed in PubChem.
Shown is part of a subset that was picked to be rich in hits.
DT40 TDP1 CPT: qHTS for Inhibitors of human tyrosyl-DNA phosphodiesterase 1 (TDP1): qHTS in cells in presence of CPT; hit rate 12% among 420,000; Potency, µM (top dose mostly 46.2 µM), for the others: at the top dose activity change, negative = growth inhibition, most hits filed as inhibitors; chicken DT40 Tdp1-/-;hTDP1 cells + 20 nM CPT, ATP luminescence, 48 h; further: potency means the concentration at half of the fitted maximal effect; nearly all actives have a fitted effect of over 55% in size
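Cell growth measured by CellTiter-Glo luminescence after a minimum 48 h, 37 C compound exposure with 20 nM CPT in Tdp1-knockout DT40 cells stably expressing hTDP1, seeded 400/well; qHTS titration format.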
ALOX12 inh: Primary qHTS assay for inhibitors of human arachidonate 12S-lipoxygenase (ALOX12): Round 2. Polyunsaturated fatty acid lipoxygenase ALOX12 (Homo sapiens), P18054. hit rate 1.1% among 580,000. purified 12hLO, xylenol orange hydroperoxide absorbance. Potency, µM (series often up to 108 µM), for the others: at the top dose activity change, negative = inhibition, usual class: inhibitors; further: potency means the concentration at half of the fitted maximal effect
Target sequence (P18054 whole entry, looked up): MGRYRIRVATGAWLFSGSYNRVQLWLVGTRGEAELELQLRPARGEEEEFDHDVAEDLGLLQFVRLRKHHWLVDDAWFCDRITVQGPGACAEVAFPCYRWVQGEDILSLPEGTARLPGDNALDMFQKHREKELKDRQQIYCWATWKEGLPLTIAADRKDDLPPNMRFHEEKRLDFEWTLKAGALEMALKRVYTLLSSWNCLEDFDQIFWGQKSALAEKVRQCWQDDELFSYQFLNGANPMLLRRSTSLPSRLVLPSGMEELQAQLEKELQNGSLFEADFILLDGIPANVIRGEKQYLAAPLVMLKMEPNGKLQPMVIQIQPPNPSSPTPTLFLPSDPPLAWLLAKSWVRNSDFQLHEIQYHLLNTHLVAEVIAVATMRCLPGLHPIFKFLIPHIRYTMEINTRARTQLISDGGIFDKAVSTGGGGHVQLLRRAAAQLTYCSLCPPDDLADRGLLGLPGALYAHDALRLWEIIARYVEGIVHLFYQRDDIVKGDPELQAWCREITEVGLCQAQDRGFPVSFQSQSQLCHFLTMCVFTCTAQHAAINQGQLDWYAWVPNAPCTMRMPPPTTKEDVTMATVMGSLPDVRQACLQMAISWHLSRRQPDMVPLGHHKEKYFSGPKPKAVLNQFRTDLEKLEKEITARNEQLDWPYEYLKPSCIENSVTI
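Purified human 12hLO at 150 nM in 25 mM Hepes, 0.01% Triton X-100, pH 7.0, preincubated 15 min at room temperature with compound. Reaction started with 40 uM arachidonic acid, 30 min at room temperature. Hydroperoxide measured by Fe-xylenol orange, 573/405 nm absorbance ratio.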
HT1080-NT tox: qHTS for induction of synthetic lethality in tumor cells producing 2HG: qHTS for the HT-1080-NT fibrosarcoma cell line; HT-1080-NT fibrosarcoma viability, CellTiter-Glo ATP luminescence, 48 h; hit rate 1.6% among 360,000; Potency, µM (series often up to 46.1 µM), without a hit: at the highest dose activity, negative = less viability, usual class: cytotoxic;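 further: NT is the 2HG producing partner of a matched IDH1 knockdown line; potency means the concentration at half of the fitted maximal effect; 0% = DMSO-treated cells and -100% = media-only wells without cells; nearly all actives have a fitted effect of over 55% in size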
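Compounds were tested in concentration-response format on HT-1080-NT cells for 48 hours at 37 degrees C. Cell viability came from CellTiter-Glo luminescence; curves were classified by r2, response magnitude and activity.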
TDP1 cell noCPT: qHTS for Inhibitors of human tyrosyl-DNA phosphodiesterase 1 (TDP1): qHTS in cells in absence of CPT; Potency, µM (top dose mostly 46.2 µM), without a hit: at the top dose activity change, negative = growth inhibition, most hits filed as inhibitors; DT40 Tdp1-/- hTDP1 cells, no CPT, ATP luminescence, 48 h; AID 686978, 2013; hit rate 15% among 420,000; further: potency means the concentration at half of the fitted maximal effect; nearly all actives have a fitted effect of over 55% in size
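DT40 Tdp1-/-;hTDP1 cells, no CPT (DMSO vehicle only), 400 cells/well; compounds pin-transferred; ≥48 hr, 37 °C; CellTiter-Glo 30 min RT dark, luminescence read.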
IL-1B inflam inh: qHTS for Inhibitors of Inflammasome Signaling: IL-1-beta AlphaLISA Primary Screen; THP-1 LPS/ATP IL-1B secretion, AlphaLISA, 16 h; stronger effect = lower value; activity change, % at 57.5 µM; hit rate 4.7% among 360,000; in the data active means activity change below about -50%; inconclusive means mostly about -30% to -49%
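Secreted IL-1B measured by AlphaLISA bead assay after 16 h compound exposure of THP-1 cells; compounds (final up to 57.5 uM) added 1 h before LPS (250 ng/mL) and ATP (1.25 mM) stimulation; lower signal means less secretion.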
HT1080 IDH1KD tx: qHTS for induction of synthetic lethality in tumor cells producing 2HG: qHTS for the HT-1080-IDH1KD cell line; HT-1080 IDH1 knockdown viability, ATP luminescence, 48 h; Potency, µM (doses to about 46.1 µM), for the others: top-dose activity, negative = toxicity, most hits filed as cytotoxic; hit rate 2% among 360,000; AID 686971, 2013;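 further: potency means the concentration at half of the fitted maximal effect; 0% = DMSO wells and -100% = cell-free medium wells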
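HT-1080-IDH1KD cells (IDH1 knocked down), 750/well in RPMI with 5% FBS, treated with compound 48 h at 37 degrees C. Viability by CellTiter-Glo luminescence, normalised to DMSO and no-cell wells; concentration-response curves classed.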
* hit, by the source's call; ? = inconclusive; . = not tested or not shown; ! = a repeat was not active. Unless noted, the call rests on the fitted dose curve; in most records, active means well fitted curve in the direction sought with a large enough effect; inconclusive means small, poorly fitted or top-dose-only effect, or another doubt; inactive means no such curve, though single readings can be large; an effect the other way counts as inactive or inconclusive. Unless noted, on the % scale 0 is the no-effect control and ±100 the full control effect.

SMILES	DT40 TDP1 CPT	ALOX12 inh	HT1080-NT tox	TDP1 cell noCPT	IL-1B inflam inh	HT1080 IDH1KD tx
CCCN(CCC)CC(O)Cn1c2ccccc2c2ccccc21 (stereo not drawn)	?	-1%	-3%	?	-75*	6%
COCCN(CCOC)c1nc(-c2ccccc2)nc2ccccc12	?	0%	0%	?	?	-3%
CCc1ccc(NC(=O)CSc2ccc(-c3ccccn3)nn2)cc1	?	75%	?	23µM*	265	-28%
O=C(O)c1cc(-c2ccc(/C=C3\NC(=O)N(c4ccccc4)C3=O)o2)ccc1Cl	?	?	-1%	4.1µM*	0	1%
Cc1ccc(S(=O)(=O)N(C)C[C@@H]2Oc3ccc(NS(=O)(=O)c4ccccc4)cc3CC(=O)N([C@@H](C)CO)C[C@H]2C)cc1	?	-16%	-14%	?	9	-2%
Cc1cnc(-c2ccccc2)n1CCNC(=O)NCc1ccccc1	.	36%	.	.	.	.
O=C(C1=C[C@@H](c2csc3ccccc23)C[C@@H](OCc2ccc(CO)cc2)O1)N1CCN(Cc2ccccc2)CC1	?	.	-26%	?	-60*	-9%
Cc1cc(C)nc(Nc2nc(C(N)CCc3ccccc3)cs2)n1 (stereo not drawn)	?	-12%	?	21µM*	-21	?
CCOC(=O)c1ccc(N2C(=O)c3[nH]nc(-c4ccccc4)c3C2c2cccs2)cc1 (stereo not drawn)	23µM*	-6%	.	21µM*	.	.
CC(C)c1ccc(NC(=O)NCC(O)c2ccc(F)c(F)c2)cc1 (stereo not drawn)	.	11%	.	.	.	.
CCOc1ccc(OCC)c(NC(=O)c2nnn(CC(=O)Nc3cc(C)cc(C)c3)c2N)c1	-23%	-12%	?	-25%	-14	21µM*
Cc1cc(C)n(-c2nc3c(c(=O)n(C)c(=O)n3C)n2Cc2c(F)cccc2Cl)n1	.	43%	.	.	.	.
O=C(Nc1ccc(-c2nc3cccnc3s2)cc1)c1ccco1	?	9%	3%	13µM*	-23	-9%
CC(=O)Nc1ccc(C(=O)NNC(=O)c2csc(N3CCOCC3)n2)cc1	?	4%	0%	7.3µM*	-28	0%
CCOC(=O)C1=C(C)NC2=C(C(=O)CC(C)(C)C2)C1c1cccc(C)n1 (stereo not drawn)	-8%	0%	2%	-3%	25	-5%
CCCCCCCCCCCC(=O)N/N=C\CC(C)C	.	85%	.	.	.	.
COc1ccc(NC(=O)O[C@@H]2CO[C@H]3[C@@H]2OC[C@@H]3NC(=O)Nc2ccc(C(C)C)cc2)cc1	.	-43%	.	.	.	.
COc1ccccc1-c1csc(C(C)(NC(C)=O)c2ccccc2)n1 (stereo not drawn)	16µM*	0%	?	?	0	3%
CCCOc1c(Cl)cc(C(=O)Nc2ccc3c(c2)OCO3)cc1OCC	?	34%	?	?	-56*	10µM*
Cn1ccnc1CNCC1(COc2cnccn2)C[C@@H](O)[C@@H](O)C1 (stereo partly drawn)	.	34%	.	.	.	.
CCC(CC)NC(=O)CSc1ccc2c(c1)OCCCO2	.	6%	.	.	.	.
Cc1cccc(N2CCN(C(=O)C3CCC(=O)N(C4CC4)C3)CC2)c1C (stereo not drawn)	16µM*	0%	13%	?	34	4%
COc1cccc(-c2oc3c(c2C#CCCO)C(O)CCC3)c1 (stereo not drawn)	-8%	0%	4%	-15%	3	1%
COc1cc(S(=O)(=O)N2CCN(c3ccccc3)CC2)ccc1F	?	-7%	16%	?	17	2%
CCCCCn1c(=O)[nH]c2cc(C(=O)NCCN(CC)CC)ccc2c1=O	9.2µM*	-3%	?	21µM*	-12	?
SMILES	DT40 TDP1 CPT	ALOX12 inh	HT1080-NT tox	TDP1 cell noCPT	IL-1B inflam inh	HT1080 IDH1KD tx
COc1ccc(C2c3[nH]c4ccccc4c3CCN2Cc2ccoc2)c(F)c1 (stereo not drawn)	?	-9%	?	16µM*	0	-23%
COc1cccc(CNCCSc2nnnn2C)c1OCc1ccc(Cl)cc1	21µM*	-15%	.	?	.	.
Fc1ccc(-c2noc(-c3nc(-c4ccncc4)no3)n2)cc1F	.	16%	.	.	.	.
c1ccc2c(CCc3ccncc3)cccc2c1	-16%	-2%	-5%	-16%	-88*	-3%
Cc1ccc(C2c3c(-c4cc(C)ccc4O)n[nH]c3C(=O)N2Cc2ccco2)cc1 (stereo not drawn)	23µM*	1%	.	?	.	.
COc1cccc(C(=O)N2N=C(c3ccccc3)CC2(O)C(F)(F)F)c1 (stereo not drawn)	3%	2%	9%	?	-2	3%
CC1CS(=O)(=O)N(c2ccc(S(=O)(=O)NCc3cccnc3)cc2)C1=O (stereo not drawn)	.	22%	.	.	.	.
CCOC(=O)c1sc2c(c1C)C(c1cccs1)C1=C(CCCC1=O)N2 (stereo not drawn)	?	-3%	-21%	16µM*	-4	?
CCc1nc(SCC(=O)N2CCC(C)CC2)c2c(=O)n(C)c(=O)n(C)c2n1	?	30%	6%	26µM*	27	-9%
ON=C1c2ccccc2-c2ccc(Br)cc21	29µM*	-7%	-3%	23µM*	0	12%
Cc1ccc(S(=O)(=O)N2CCC(C(=O)Nc3ccccc3N3CCCCC3)CC2)cc1	18µM*	4%	-7%	?	-17	7%
COc1ccccc1NC(=O)CSc1nnc(CC(=O)Nc2ccccc2)n1C	-30%	0%	4%	-8%	-50*	9%
COCC1CCN(C(=O)COc2ccc(NC(=O)C3CC3)cn2)CC1	.	20%	.	.	.	.
Cc1[nH]c2ccccc2c1C(=O)C(N)=O	.	17%	.	.	.	.
